The list shows a part of the results. How many sequences the whole screen found active is unknown.
Target: furin, P09958
Assay: furin cleavage Z-score vs untreated control; higher = more cleavage, active = 3.5 or more, inactive = 1 or less, 8 variable residues between constant flanks
Method in brief: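 Reactions of 0.01 ml ran for 7.5, 15 or 30 min in 50 mM HEPES pH 7.5 with CaCl2 and NaCl, at 1:10 enzyme:substrate. In them, purified furin acted on bead-held 8-mer peptides fused to a cDNA oligonucleotide. The cleavage Z-score was obtained by lowess-adjusting log sequencing counts of released DNA against furin-free reactions and scaling by median absolute deviation.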

Chain of furin, P09958 (P09958 whole entry): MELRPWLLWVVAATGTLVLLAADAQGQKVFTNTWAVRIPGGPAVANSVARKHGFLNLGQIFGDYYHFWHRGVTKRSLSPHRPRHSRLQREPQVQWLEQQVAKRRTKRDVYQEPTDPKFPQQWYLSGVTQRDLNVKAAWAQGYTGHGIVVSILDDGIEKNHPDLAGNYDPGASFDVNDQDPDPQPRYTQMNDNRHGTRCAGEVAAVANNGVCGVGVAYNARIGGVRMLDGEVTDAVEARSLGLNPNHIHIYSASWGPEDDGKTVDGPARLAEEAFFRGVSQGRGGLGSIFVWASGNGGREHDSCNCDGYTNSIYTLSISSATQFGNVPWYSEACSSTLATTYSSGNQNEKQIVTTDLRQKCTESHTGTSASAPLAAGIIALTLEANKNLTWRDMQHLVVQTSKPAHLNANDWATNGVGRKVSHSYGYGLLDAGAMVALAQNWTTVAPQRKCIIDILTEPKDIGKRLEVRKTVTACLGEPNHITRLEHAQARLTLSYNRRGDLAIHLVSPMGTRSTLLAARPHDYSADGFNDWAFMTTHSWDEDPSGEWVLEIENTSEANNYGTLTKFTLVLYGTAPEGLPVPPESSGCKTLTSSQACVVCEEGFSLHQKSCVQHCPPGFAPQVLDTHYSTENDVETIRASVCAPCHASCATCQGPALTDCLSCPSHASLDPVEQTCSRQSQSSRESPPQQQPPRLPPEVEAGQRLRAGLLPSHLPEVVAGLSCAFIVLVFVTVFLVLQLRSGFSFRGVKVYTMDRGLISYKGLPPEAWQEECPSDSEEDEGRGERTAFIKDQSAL

Sequence | furin cleavage Z-score (7.5 min) | furin cleavage Z-score (15 min) | furin cleavage Z-score (30 min)
CASTKCSAHLAGNASASA [HC2514] | -0.0801 (inactive) | 1.2 | 0.075 (inactive)
CATCTTPCSGAGNASASA [HC1958] | -0.852 (inactive) | 0.00782 (inactive) | -0.733 (inactive)
CACRFRFGRQAGNASASA [FS-405] | 2.68 | 3.98 (active) | 2.63
CAHNNRVGRQAGNASASA [FS-596] | 3.21 | 3.29 | 4.86 (active)
CAHQNIVDVQAGNASASA [HC507] | -1.69 (inactive) | -1.38 (inactive) | 0.384 (inactive)
CARRGRFLNQAGNASASA [FS-3047] | -0.612 (inactive) | -0.298 (inactive) | 1.14
CATVSRTGRQAGNASASA [FS-1660] | 0.744 (inactive) | 2.19 | 3.07
CAYNNRPWRPAGNASASA [FS-392] | -1.33 (inactive) | -0.755 (inactive) | -0.205 (inactive)
CATGDNTTTSAGNASASA [HC1341] | 0.632 (inactive) | 0.808 (inactive) | -0.0812 (inactive)
CAEVMCHRPSAGNASASA [HC2346] | -0.818 (inactive) | -0.184 (inactive) | 0.158 (inactive)
CADCMEECSQAGNASASA [HC1820] | -0.19 (inactive) | 0.0434 (inactive) | -0.219 (inactive)
CAARVAIKSLAGNASASA [HC1495] | -0.648 (inactive) | -1.12 (inactive) | -0.674 (inactive)
CACTRGVAKAAGNASASA [HC753] | -1.87 (inactive) | -0.584 (inactive) | -0.853 (inactive)
CATTPCVGSWAGNASASA [HC63] | 1.12 | 0.786 (inactive) | 1.12
CALVALGINAAGNASASA [HC864] | 1.29 | -0.504 (inactive) | -2.31 (inactive)
CAWVAAQLAAAGNASASA [HC1068] | 0.334 (inactive) | 0.0281 (inactive) | 0.213 (inactive)
CAWGPISYANAGNASASA [HC395] | -0.888 (inactive) | 0.0541 (inactive) | -0.197 (inactive)
CARSRKRVSEAGNASASA [FS-2460] | 0.0687 (inactive) | 0.727 (inactive) | 0.464 (inactive)
CARIMRDSGLAGNASASA [FS-2150] | -1.41 (inactive) | 0.545 (inactive) | 0.804 (inactive)
CARWGRGFGLAGNASASA [FS-3129] | 1.38 | -3.28 (inactive) | 1.13
CARSRRGVSEAGNASASA [FS-2461] | 8.54 (active) | 8.94 (active) | 5.25 (active)
CARSRKAKEEAGNASASA [FS-2186] | 0.169 (inactive) | -0.905 (inactive) | -0.373 (inactive)
CARDGRDGRKAGNASASA [FS-1999] | 1.36 | -0.614 (inactive) | -0.387 (inactive)
CARSRRDREEAGNASASA [FS-3236] | 4.34 (active) | 4.09 (active) | 4.68 (active)
CARSRRNDEEAGNASASA [FS-2608] | 0.562 (inactive) | 2.36 | 0.814 (inactive)
CARSRRDGRKAGNASASA [FS-3172] | 6.47 (active) | 7.48 (active) | 6.61 (active)
CARSRRDFGLAGNASASA [FS-2310] | 2.52 | 5.69 (active) | 4.78 (active)
